Most compounds without a hit are left out; they make up all but 3.6% or so of the library.
HepG2 tox-1: qHTS for Inhibitors of TGF-b: Cytotox Counterscreen. HepG2 CAGA-GFP viability, ATP luminescence, 18 h. 410,000 compounds, 0.76% hits. Potency, µM (series often up to 46.1 µM), for inactives: top-dose activity change, negative = cytotoxicity, hits mostly cytotoxic
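HepG2 CAGA-GFP cells (1000/well, DMEM with 1% FBS) received compound, then TGF-beta at 500 pg/mL final, and were incubated 18 hours at 37 degrees C. Viability was read by CellTiter-Glo luminescence. Media-only wells were set as complete cell-killing and DMSO as no toxicity.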
A549 tox: Nrf2 qHTS screen for inhibitors: counterscreen for cytotoxicity | 390,000 compounds, 0.16% hits | AID 504648, 2011 | Potency, µM (series often up to 46 µM), for the others: at the highest dose activity change, negative = cytotoxicity, actives largely listed as inhibitors | A549 ARE-Fluc cells, CellTiter-Fluor viability, 18-24 h; note: % is set by controls: 0 for no effect and ±100 for the full control effect
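A549 ARE_Fluc cells in 5% FBS OPTI-MEM were exposed to compounds in concentration-response for 18-24 h at 37 deg C. Viability was read by CellTiter-Fluor fluorescence (Ex 405/Em 525) after 30 min, before the luciferase read.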
TGFb SMAD3 inh: qHTS for Inhibitors of TGF-b | 410,000 compounds, 1.2% hits | HepG2 CAGA-GFP TGF-b/SMAD3 reporter, GFP fluorescence, 18 h; TGF-beta stimulated, 500 pg/mL final | AID 588855, 2011 | Potency, µM (highest dose often 46.1 µM), inactives show at the top dose activity, negative = inhibition, actives largely listed as inhibitors; note: % is set by controls: 0 for no effect and ±100 for the full control effect; nearly all actives have a fitted effect of over 65% in size
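Per well, imaged GFP fluorescence of HEPG2 CAGA-GFP cells gives the signal; cells get compound, then TGF-beta (500 pg/mL final), 18 h at 37 degrees C; %Activity versus -TGF-beta and +DMSO controls.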
Nrf2 ARE act: qHTS of Nrf2 Activators. Potency, µM (titrated, usually from 46.1 µM), without a hit: top-dose activation, hits mostly activators. AID 624171, 2012. 410,000 compounds, 0.31% hits. AREc32 ARE-luciferase reporter (MCF7-derived line), luminescence, 24 h; note: % of control where 0% means no effect; nearly all actives have a fitted effect of over 65% in size
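Steps: seed AREc32_Fluc cells (1000/well, 5% FBS OPTI-MEM); incubate overnight at 37 deg C; add 23 nL compound; incubate 24 hr; add Steady-Glo; hold 30 min RT; read luminescence.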
Nrf2 block: Nrf2 qHTS screen for inhibitors | AID 504444, 2011 | A549 ARE-Fluc reporter, luciferase luminescence, 18-24 h | 360,000 compounds, 2.1% hits | Potency, µM (top dose mostly 46 µM), inactives show at the top dose activity change, negative = inhibition, most hits filed as inhibitors; note: % is set by controls: 0 for no effect and ±100 for the full control effect; nearly all actives have a fitted effect of over 60% in size
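A549 ARE_Fluc cells, 5000/well, 5% FBS OPTI-MEM; compounds in dose-response, 18-24 h at 37 °C/5% CO2; CellTiter-Fluor viability read (Ex 405/Em 525), then BugLite luciferase luminescence = Nrf2 activity.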
TGFb confirm: qHTS for Inhibitors of TGF-b: Confirmation of Cherry Picks. shares compounds with TGFb SMAD3 inh. HepG2 CAGA-GFP TGF-b reporter, GFP fluorescence, 18 h; cells stimulated with TGF-beta, 500 pg/mL. Potency, µM (series often up to 46.1 µM), for inactives: top-dose activity, negative = inhibition, actives largely listed as inhibitors. 1,600 compounds, 63% hits. AID 720534, 2013; note: % is set by controls: 0 for no effect and ±100 for the full control effect; nearly all actives have a fitted effect of over 65% in size
HepG2 tox-2: qHTS for Inhibitors of TGF-b: Cytotox Counterscreen for Cherry Picks; shares compounds with TGFb SMAD3 inh; HepG2 CAGA-GFP viability, ATP luminescence, 18 h; cells stimulated with TGF-beta, 500 pg/mL; Potency, µM (top dose mostly 46.1 µM), for the others: at the top dose activity, negative = cytotoxicity, hits mostly inhibitors; 1,600 compounds, 27% hits; note: % is set by controls: 0 for no effect and ±100 for the full control effect; nearly all actives have a fitted effect of over 70% in size
CCL64 TGFb inh: qHTS for Inhibitors of TGF-b: CCL64 Cells Orthogonal Assay for Cherry Picks | 1,600 compounds, 41% hits | CCL64 CAGA-GFP reporter, TGF-b stimulated, GFP fluorescence, 18 h | shares compounds with TGFb SMAD3 inh | Potency, µM (doses to about 46.1 µM), inactives show at the top dose activity, negative = inhibition, hits mostly inhibitors; note: nearly all actives have a fitted effect of over 65% in size
COP TGFb inh: qHTS for Inhibitors of TGF-b: Hit Validation in HepG2 Cells using COP promoter; shares compounds with TGFb SMAD3 inh; HepG2 COP-GFP TGF-b reporter, GFP fluorescence, 18 h; cells stimulated by added recombinant TGF-beta; Potency, µM (titrated, usually from 46.1 µM), inactives show top-dose activity, negative = inhibition, most hits filed as inhibitors; 1,600 compounds, 3% hits; AID 720537, 2013; note: nearly all actives have a fitted effect of over 70% in size
* hit, by the source's call; ? = inconclusive; . = no result shown; [ ] = another dose, or the depositor's remark. Calls come from the whole dose curve; as a rule, active = well fitted curve in the direction sought with a large enough effect; inconclusive = small, poorly fitted or top-dose-only effect, or another doubt; inactive = no such curve, though single readings can be large; an effect the other way counts as inactive or inconclusive. Potency is the fitted concentration of half-maximal effect.

SMILES | HepG2 tox-1 | A549 tox | TGFb SMAD3 inh | Nrf2 ARE act | Nrf2 block | TGFb confirm | HepG2 tox-2 | CCL64 TGFb inh | COP TGFb inh
CC(C)C[C@H]1CNC(=S)N1CC1CCCN1C[C@H](Cc1ccccc1)N1C[C@H](Cc2ccc(O)cc2)N(CC2CCCCC2)C1=S (some centres undefined) | -7% | -17% | 8.9µM* | -1% | ? | 6.5µM* | -20% | 21µM* | 29%
Cc1ccc(C)n1-c1ccc(-n2cnnn2)cc1 | -5% | ? | -3% | 0% | 4% | . | . | . | .
C[C@]12c3[nH]c4cc(-c5ccco5)ccc4c3CCN1C(=O)[C@@H](CC(=O)NCc1cccc(C(F)(F)F)c1)C[C@@H]2C(=O)N1CCCCC1 | -28% | ? | 7.9µM* | -1% | ? | 16µM* | ? | ? | 55%
CC(=O)Nc1ccc(C(=O)O)cc1 | -20% | 0% | -4% | -1% | 0% | . | . | . | .
Cc1ccc(Sc2ncnc3onc(C)c23)cc1 | -9% | 1% | -7% | ? | -15% | . | . | . | .
CN(C)C(=O)c1cccc(-c2cnc3c(NC=O)cc(-c4ccccc4Cl)cn23)c1 | -17% | . | 13µM* | 10%[9.22 µM] | . | 16µM* | -15% | ? | 34%
COc1ccc2[nH]c3c(c2c1)CCN1C(=O)C(CC(=O)NCCC2=CCCCC2)C[C@H](C(=O)N(C(C)C)C(C)C)[C@@]31C (some centres undefined) | -70% | ? | 10µM* | -2% | ? | ? | -20% | ? | 39%
CSc1cccc(CN2CCC(CO)(Cc3cccc(C(F)(F)F)c3)CC2)c1 | -110% | -6% | ? | 0% | 11% | . | . | . | .
Cc1ccc(S(=O)(=O)Nc2ccc3c(c2)C(=O)N([C@H](C)CO)C[C@H](C)[C@@H](CN(C)Cc2ccc(-c4ccccc4)cc2)O3)cc1 | -16% | ? | 10µM* | 0% | ? | 9.2µM* | ? | 21µM* | 61%
CCN(CC)C(=O)[C@H]1C[C@H](CC(=O)NCc2cccc(C(F)(F)F)c2)C(=O)N2CCc3c([nH]c4ccc(Cl)cc34)[C@]12C | 13µM* | ? | 10µM* | -3% | ? | ? | ? | 26µM* | 45%
COc1ccc(-c2cc(C(=O)N3CCOCC3)c3ccccc3n2)cc1OC | 0% | 3% | -1% | 5% | 17% | . | . | . | .
CC1(C)C2CCC1(CS(=O)(=O)NCc1ccc(C(F)(F)F)cc1)C(=O)C2 (centres undefined) | -3% | -1% | 10% | 3% | ? | . | . | . | .
C[C@@H]1CN([C@H](C)CO)C(=O)c2cc(NC(=O)Cc3ccccc3)ccc2O[C@H]1CN(C)Cc1ccc(Oc2ccccc2)cc1 | -25% | -24% | 11µM* | -3% | ? | ? | ? | 16µM* | 83%
O=C(c1ccc(Cl)cc1)C(CN1CCCC1)c1ccccc1 (centres undefined) | -115% | -3% | 7.9µM* | ? | -8% | 3.7µM* | 8.2µM* | 2.6µM* | ?
O=c1oc2ccccc2c(Nc2ccc(F)cc2)c1[N+](=O)[O-] | -11% | -13% | ? | 28% | -25% | . | . | . | .
O=C(NCc1ccc2c(c1)OCO2)c1nc(S(=O)(=O)Cc2ccccc2)ncc1Cl | -144% | -18% | 10µM* | -2% | ? | 2.3µM* | 3.7µM* | 2.6µM* | 23µM*
Cn1nnnc1SC(C(=O)Nc1cccc(C(F)(F)F)c1)c1ccccc1 (centres undefined) | -4% | 9% | 11µM* | 1% | -2% | ? | -21% | ? | 4%
Cc1ccc(NCCC(=O)c2cccc([N+](=O)[O-])c2)cc1 | -73% | -5% | 10µM* | ? | 12% | 23µM* | ? | ? | 19%
CC[C@]12c3[nH]c4ccc(Cl)cc4c3CCN1C(=O)[C@@H](CC(=O)NCC13CC4CC(CC(C4)C1)C3)C[C@@H]2C(=O)N1CCN(C(=O)c2ccco2)CC1 | -2% | ? | 13µM* | -2% | ? | 12µM* | ? | ? | 67%
CC(=O)Nc1nc2ccccc2n1Cc1ccccc1 | 4% | -13% | -6% | 0% | 1% | . | . | . | .

Assay outcomes deposited in PubChem by National Center for Advancing Translational Sciences (NCATS).
